Experimental data as given in publication PMC13494018.
Values without a mark were called inactive. No rule for the calls is given here.

Target: VTCN1, Q7Z7D3
Sequence (Q7Z7D3 whole entry): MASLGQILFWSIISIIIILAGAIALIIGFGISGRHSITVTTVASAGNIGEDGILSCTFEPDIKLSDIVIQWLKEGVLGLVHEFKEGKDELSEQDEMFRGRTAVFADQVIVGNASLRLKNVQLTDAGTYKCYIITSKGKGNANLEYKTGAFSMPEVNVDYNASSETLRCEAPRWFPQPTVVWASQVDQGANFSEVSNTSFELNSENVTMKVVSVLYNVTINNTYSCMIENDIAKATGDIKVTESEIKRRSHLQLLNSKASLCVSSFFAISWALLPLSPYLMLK

Binder | binding in a display sort
design_596_3e5f537c-0703-45f0-993f-ff416531349a_533_dldesign_0_cycle1_af2pred (protein) SAITEQNKKEALAERAKHVGEAAVKQAKAHAGDVAYIEKLQKQALEAGKKANEEGKKAAEAAAKEIAKIAAQAKAAK | not found
design_596_3e5f537c-0703-45f0-993f-ff416531349a_2235_dldesign_0_cycle1_af2pred (protein) GLYEEAKKEAKEAFSYGIAYLSAVSAKDPSLAPEAEKELEEAFEKVEKALKDAKSGKNPEKALKEIKEIRDEWKEKLKEARA | not found
design_597_f3dcd2b3-c7aa-4b15-88bc-bbb8d01a18cd_323_dldesign_0_cycle1_af2pred (protein) EEVEKKLKELAEKVKKAKELAEKDPEKGIELAKEAIKEAQKLGKEADEETKKKLAEVAEEAVEVRFEALEKLVKS | not found
design_596_3e5f537c-0703-45f0-993f-ff416531349a_1970_dldesign_0_cycle1_af2pred (protein) DEEEKEKKLEEARKAKDEAEEALDKAMEKASPEEALELLEEYRKVSKEAQKLVKEEGVEGAAEAAKLLKEQKKYFEEKYKEL | not found
design_596_3e5f537c-0703-45f0-993f-ff416531349a_778_dldesign_0_cycle1_af2pred (protein) AAAEEEKEQKEKLEEVKELAKKMVEEVKEYAKKTTVEEAKKYLDEKKKELFKYAREKVGYEGVEEAVEAYGEARTAILKLEKN | not found
design_597_f3dcd2b3-c7aa-4b15-88bc-bbb8d01a18cd_362_dldesign_0_cycle1_af2pred (protein) AAEKAKKAADAFRAIAKAAKLALEDPEKGAAAIQAAVDAAKKESPEIAPYVAAVAEEKLAAVKAKLAAAAAA | not found
design_596_3e5f537c-0703-45f0-993f-ff416531349a_2330_dldesign_0_cycle1_af2pred (protein) EEALKKAEERYEKYGKKALELAEKVGLKEEVEEGIKDPSKMPEVIKKLEELGEENPEVRKDAYLAASYLQRAQQAYETKKKIEAA | not found
design_596_3e5f537c-0703-45f0-993f-ff416531349a_1563_dldesign_0_cycle1_af2pred (protein) AEKHLKEAKKLAEEAKKLAEEAEKDPSTAPEKAKKAEEAARKAREEAKKAAEADPSVAPEAAKAAQEAYEARAVAEAVANRYLK | not found
design_596_3e5f537c-0703-45f0-993f-ff416531349a_1315_dldesign_0_cycle1_af2pred (protein) SITYKNKALAYLEAAKHALEVAKKNVGDLEKVKKAYEQAKKFVEKALEYASKVTPEFLAEAKAESEKILAEMEKVLKEAE | not found
design_596_3e5f537c-0703-45f0-993f-ff416531349a_988_dldesign_0_cycle1_af2pred (protein) VEKVAKEAKKAAKEARKEAKKTKDGKAAQELLEAASEAEGYAILAEKDPKYAPKAKEAAKKAKELVEKVKKE | not found
design_596_3e5f537c-0703-45f0-993f-ff416531349a_1302_dldesign_0_cycle1_af2pred (protein) KEKLIEEAKKEAKEVVEKAKAILKSKAKEGKLEEGIKEAANLLQEFQQKLTEISFENPEVKEDMEKIFKEARDELKAEIEAAKAA | not found
design_597_f3dcd2b3-c7aa-4b15-88bc-bbb8d01a18cd_430_dldesign_0_cycle1_af2pred (protein) AVKEKLERAKKYAEETKKLAKELKKNPKFKKTAEEIEKEAEKVLEEAKKAAEKGDAEAVGEKATELRVLKTAAEQLLKAAK | not found
design_597_f3dcd2b3-c7aa-4b15-88bc-bbb8d01a18cd_271_dldesign_0_cycle1_af2pred (protein) DEAKKKAAEELAEAYEYVAEALALGKKTNEEAKKLAKEAKEEFKKYRDKAKALYKAGNYEEAYKEAKKAYEESKKKLEEIKKIAE | not found
design_597_f3dcd2b3-c7aa-4b15-88bc-bbb8d01a18cd_570_dldesign_0_cycle1_af2pred (protein) NAIKKEVEEHLAKAEEYTAKAIETASDPEKFKEYFEKMREEFGKALKAAKADPELKKLAEDKLMEAQMKVTEAKGEAARKKNN | not found
design_596_3e5f537c-0703-45f0-993f-ff416531349a_1683_dldesign_0_cycle1_af2pred (protein) EEEKRREAAERLRELAKKALEDVENAPEYLEEAAREAEKVGDYTTAVLLEQLAEDVRKASPEEAVKFVRAGAERALRSAERLL | not found
design_596_3e5f537c-0703-45f0-993f-ff416531349a_2102_dldesign_0_cycle1_af2pred (protein) AEAVAEEMLARIEEARDALTAADPTLADIADSIADAAKERMRAAAAEGRAEEVAEVGERAVRTLEHLAKLAK | not found
design_596_3e5f537c-0703-45f0-993f-ff416531349a_2108_dldesign_0_cycle1_af2pred (protein) DAVKKAAEEGKERVRRRAEREKKRVTPEARPEIEKAEEKGVKKVEEAAKGTVKEVANAAQEGITEVIEVGAENKIKA | not found
design_596_3e5f537c-0703-45f0-993f-ff416531349a_566_dldesign_0_cycle1_af2pred (protein) DKLVEEAKKAAEEAEKLLDKAIKVSPKAAAEAATAYALYENALSAAESGSATEEEVKAQLEKGKEKLKKAKEIMKKEEEKK | not found
design_596_3e5f537c-0703-45f0-993f-ff416531349a_642_dldesign_0_cycle1_af2pred (protein) SLEENYELAKRVAEAAKEAGKEAKKAGPELAPIGEKAEKEAKELLKEAELAYKDPSYIPEAGKEAQKALEAKAEADWAIAQYK | not found

Binder | binding in a display sort
design_596_3e5f537c-0703-45f0-993f-ff416531349a_2320_dldesign_0_cycle1_af2pred (protein) KKVEELKKKMLEELEKIIEIAKTLPPEEAERLITFAKAARERGEKKGVRGLAKAALNVAFEASKYEETKEAAEKLEELANEIIKLT | not found
design_596_3e5f537c-0703-45f0-993f-ff416531349a_666_dldesign_0_cycle1_af2pred (protein) SEEGKKKVEEAKKRAEKAKKKAKEAIKKSKEEGKAAVYSLLGIAESFKLLAKAMAKTDPEAGKKIKEVAEEAEKKAKELLEEVEK | not found
design_597_f3dcd2b3-c7aa-4b15-88bc-bbb8d01a18cd_135_dldesign_0_cycle1_af2pred (protein) MLTVMQAADIIIDKGAEEAKKAMVETALDVAKKYGIEAGRKAARTLSRIFKNAYGEEEGKEAEKEVLEALEKLEKE | not found
design_596_3e5f537c-0703-45f0-993f-ff416531349a_2018_dldesign_0_cycle1_af2pred (protein) AAEKKAKAEAKKIVEEAAKIAKEKGYDEGMKYAYKASKELAEKYGKEYGAKAFEEAVDAIGDELAKKVKE | not found
design_596_3e5f537c-0703-45f0-993f-ff416531349a_466_dldesign_0_cycle1_af2pred (protein) EEERTKLIKEASDLRREAIALLREAGKAADPATAGAAVFAIPDLEAFTAAAAAAAKAYPELAATWEAAAAKATASHAAVEKAEKL | not found
design_596_3e5f537c-0703-45f0-993f-ff416531349a_1686_dldesign_0_cycle1_af2pred (protein) MDEEIKKKAIEIAQKALEAAAEYEAKAIRTGDEESKKKAEELRELAKKIREALKEGNIEEAKKYAEKAKKLIEEA | not found
design_596_3e5f537c-0703-45f0-993f-ff416531349a_1289_dldesign_0_cycle1_af2pred (protein) MNDALAAESYGEGLVEDAEKEAKEAIEKGASPEELKKVAKKARERAERVRRYAERRAKEAENSEEVLAAGEKAVKKLEEIAKELEKAA | not found
design_597_f3dcd2b3-c7aa-4b15-88bc-bbb8d01a18cd_601_dldesign_0_cycle1_af2pred (protein) SKAEEKAKELEEKLKKAEELAKKDPKKGAKYAKEIAKEARKAGKETGETEKFAKIADKAYQIAAEAEFKAK | not found
design_596_3e5f537c-0703-45f0-993f-ff416531349a_2087_dldesign_0_cycle1_af2pred (protein) MAEKLVEKAKAEMKKLVEEAKKGNPEEARKIRKEIIEKGKKALEEADTEEKKKAAEEIKKIAYKAVEEVLEAYGELLVK | not found
design_596_3e5f537c-0703-45f0-993f-ff416531349a_508_dldesign_0_cycle1_af2pred (protein) KEKIQKEGLKEIEKIAEEGIKEAKKYAEEGKYEEAKKIAKEALEKMREKAKELGEKVGEEAQKQGAKIIQKAREELSEYVQKAKLKK | not found
design_596_3e5f537c-0703-45f0-993f-ff416531349a_1299_dldesign_0_cycle1_af2pred (protein) MSKKLTEALSAFNKAAAAAAKLIDEEAKKDPKKAAEVKKLLAKAVYEIDNPEKAAAYLEAAAKAATDAATKAELNAAAAEAKKLGEL | not found
design_597_f3dcd2b3-c7aa-4b15-88bc-bbb8d01a18cd_98_dldesign_0_cycle1_af2pred (protein) AERVEAAGKIALARIDKAGKGTKEELAVASAQAMALVGVTAGASDEEIDAMVDKVEAAAKGANPVADAKKVLTAAIKELAAK | not found
design_596_3e5f537c-0703-45f0-993f-ff416531349a_1052_dldesign_0_cycle1_af2pred (protein) GEEKLKEAKKEAEKKLEELKKKGKEVGPEAVKIVEKAKERIEKKYKEAEKMKNKEAGALSFEEFAKDAIEAAKKQIEKLAKEKA | not found
design_596_3e5f537c-0703-45f0-993f-ff416531349a_1819_dldesign_0_cycle1_af2pred (protein) HAATVKAVAAEAKELAEEKIKAMKENAKDEEGIKLAVNSMKRFADNDAKLGPEAGAAAKAEYEKVEKAAKEIIKEAKA | not found
design_597_f3dcd2b3-c7aa-4b15-88bc-bbb8d01a18cd_63_dldesign_0_cycle1_af2pred (protein) GEAKAEELIKKAKEALREFAETGSLEALDKAEEYAEEISKFTPEVRAKAAEELEKVGEEGSPAARAVAKNLADYLK | binds (active)
design_596_3e5f537c-0703-45f0-993f-ff416531349a_2079_dldesign_0_cycle1_af2pred (protein) MEKEELQRRLKETAEKLAEKHPEAAPAARLVIRVGEKANAEEVRKLLELTEKALGENWKEYAAEATEYAVEIEADILVKELK | not found
design_596_3e5f537c-0703-45f0-993f-ff416531349a_512_dldesign_0_cycle1_af2pred (protein) DADTIRAASKALKAAGKDPKTAPLAKEAKEALFKGLEYENKDPKKAAEYYKKAAELLRKLAEKAEAKEELLKVAEELEKKAEELKKK | not found
design_596_3e5f537c-0703-45f0-993f-ff416531349a_2173_dldesign_0_cycle1_af2pred (protein) SELKDLLSEAERARHKAEAIATRAKELAKYDPKEAKKIADEAKKVAEEAKKAAELAEKDPEKGKEAIKKVKEKVKKLEKKVKALEKKV | not found
design_596_3e5f537c-0703-45f0-993f-ff416531349a_1329_dldesign_0_cycle1_af2pred (protein) MEASEELRKAIKYARELGEKGTEEHKKLAAEAVFYASSDPEKAIALLKEVAKDPKVKELAEKAIEHIKKLAEL | not found
